From PubChem BioAssay
This is a sample that favours compounds with a hit; in the whole collection about 1.6% have one here.
KCNQ2 block: inhibitors of rat KCNQ2 potassium channel; O88943; CHO-K1 KCNQ2, FluxOR thallium flux, 20 min; stronger effect = lower value; B-score at 10 µM; 1.1% of 310,000 active; AID 2156;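 active means fluorescence ratio B-score at most minus 3 library SDs, with starting brightness B-score within 2 library SDs, cut at about -5.5 in these data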
KCNQ2 enhance: enhances the rat KCNQ2 potassium channel; 0.54% of 310,000 active; O88943; B-score at 10 µM; CHO-K1 KCNQ2, FluxOR thallium flux fluorescence; stronger effect = higher value; AID 2239;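 active means fluorescence ratio B-score at least 3 SD of library B-scores, with initial fluorescence B-score within 3 of them, cut at about 5.3 in these data; same plate scores as AID 2156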;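 further: B-score of peak minus minimum over baseline fluorescence ratio after K+ and Tl+ stimulus; positive B-score means potentiation of KCNQ2 with more thallium influx and brighter signal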
Starred values were filed as active, the others as inactive; i = inactive; · = no result given.

SMILES | KCNQ2 block | KCNQ2 enhance
COc1ccc(N2C3=C(CC4=C2CC(C)(C)CC4=O)C(=O)CC(C)(C)C3)cc1 | -10* | -10
NC(=O)[C@@H]1CCCN1Cc1c(C(=O)N2CCc3ccccc3C2)nc2ccc(Cl)cn12 | i | ·
CCOC(=O)c1cnn(-c2ccccc2)c1-n1cccc1C(=O)C(=O)Nc1ccccc1C(F)(F)F | -7* | -7
O=C(c1cnn2c(C(F)F)cc(-c3ccccc3)nc12)N1CCc2ccccc2C1 | -6.3* | -6.3
Cc1nn(C(C)C(=O)NCCCN(Cc2ccccc2)C(C)C)c(=O)c2c1sc1ccccc12 (centres undefined) | i | 0.8
COc1ccc(OC)c(NC(=O)Nc2ccc(O)c3ccccc23)c1 | i | ·
COc1ccc(C(=O)N/C(=C/c2cccs2)c2nc3ccccc3[nH]2)cc1OC | i | 1.1
CCCCCCC(=O)N/N=C1\CCCc2ccccc21 | i | 1.8
O=C(CN1C(=O)COc2ccc(S(=O)(=O)N3CCCC3)cc21)NC1CCCCCCC1 | i | 11*
CN(C)c1cccc(C(=O)NNC(=O)CSc2ccccc2)c1 | i | ·
CCc1nc(SCC(=O)N2CCOCC2)c2c(=O)n(C)c(=O)n(C)c2n1 | i | 2
CCOC(=O)c1ccc(NC(=S)NNC(=O)C2(C)CC2(Cl)Cl)cc1 (centres undefined) | i | 1.7
O=C(c1ccc(Cn2c(=S)[nH]c3ccc(N4CCOCC4)cc3c2=O)cc1)N1CCC(N2CCCCC2)CC1 | i | ·
CCC1CN(C(=O)N2CCC(C(=O)NCc3ccco3)CC2)c2cc(C)ccc2O1 (centres undefined) | i | 0.9
CC(=O)Oc1ccc2c(=O)c(-c3nc4ccccc4s3)coc2c1 | i | 0.07
CCc1nc(N2CCN(Cc3ccc4c(c3)OCO4)CC2)c2oc3ccccc3c2n1 | -6.5* | -6.5
CCCn1c(N)c(Sc2ccccc2[N+](=O)[O-])c(=O)n(CCC)c1=O | i | 0.5
O=C(/C=C/c1ccc([N+](=O)[O-])cc1)OCC(=O)N1c2ccccc2Sc2ccccc21 | i | ·
CC1CCc2c(sc3ncnc(SCC(=O)Nc4ccc(C(=O)O)cc4)c23)C1 (centres undefined) | i | 0.97
COc1ccccc1NC(=S)N1CCN(c2ccccc2F)CC1 | i | ·
CCc1nc2ccccc2c(C(=O)OCC(=O)NC(=O)c2cccn2C)c1C | -5.6* | -5.6
C(=N\N1CCOCC1)/c1cccs1 | i | ·
O=C(c1cccs1)N1CCN(c2nnc(-c3ccccc3)c3ccccc23)CC1 | -5.9* | -5.9
COc1ccc(/C=C2\SC(=O)NC2=S)cc1OC | i | 5.9*
CN(Cc1cnccn1)Cc1ccccc1OCC(O)CN1CCc2ccccc2C1 (centres undefined) | i | 0.98
SMILES | KCNQ2 block | KCNQ2 enhance
CC1CCN(C(=O)C(=O)Nc2sc3c(c2C(N)=O)CC(C)(C)OC3)CC1 | i | 3.2
O=C(NCCCc1nc2ccccc2[nH]1)c1ccc(F)cc1 | i | 7.3*
CC1CCC(NC(=O)CN2C(=O)NC(C)(C)C2=O)CC1 (centres undefined) | i | 1.8
Cc1ccc(S(=O)(=O)N2CCN(c3ccccc3)CC2)c(C)c1 | i | ·
COc1ccc(-c2nc(C(=O)NCC3CCCO3)cc3c2[nH]c2ccccc23)cc1 (centres undefined) | i | ·
CCC1CCCCN1C(=S)NC(=O)c1ccc([N+](=O)[O-])cc1 (centres undefined) | i | 7.8*
Cc1cccc(C)c1NC(=O)CNC(=O)CNC(=O)c1ccc2c(c1)OCO2 | i | 0.53
CCCN1CCC(NCC(C)c2ccccc2)CC1 (centres undefined) | i | 0.07
O=C(OCC(=O)N1CCCC1=O)c1nc(Cl)c(Cl)c(Cl)c1Cl | i | ·
O=C(CN1CCN(C(=O)C2COc3ccccc3O2)CC1)Nc1ccc(F)cc1 (centres undefined) | i | ·
Cc1ccc(CSCCNS(=O)(=O)c2ccc([N+](=O)[O-])cc2)cc1 | i | ·
Cc1ccc(-c2cc(C(=O)N3CCCC(C(F)(F)F)C3)c3ccccc3n2)o1 (centres undefined) | i | ·
O=C(COC(=O)C1CCC1)NCc1ccc(F)cc1 | i | 0.1
CCNC(=S)Nc1scc(-c2ccccc2)c1C(=O)OCC | i | 12*
O=C(O)c1ccc(S(=O)(=O)N(CCc2ccccc2)Cc2ccc(Cl)cc2)cc1 | i | ·
COc1ccc(N=C2S/C(=C\c3ccc(C)o3)C(=O)N2CC(C)C)cc1 | -6.1* | -6.1
CS(=O)(=O)N(CC(=O)Nc1ccccc1Cl)c1ccc(Cl)cc1 | i | ·
O=S(=O)(c1ccc(Oc2ccc(Cl)cc2)c(S(=O)(=O)N2CCCCC2)c1)N1CCCCC1 | -7.2* | -7.2
CN(C)c1ncc(C2=C(Cl)C(=O)C(N3CCCC3)=C(Cl)C2=O)s1 | -8.6* | -8.6
CCOC(=O)Cn1c(=N)n(Cc2ccccc2)c2ccccc21 | i | 1.5
COc1ccc(N2CCN(c3oc(Cc4cccc5ccccc45)nc3C#N)CC2)cc1 | -7* | -7
